Assay results as given in PubChem BioAssay AID1159580 (chemical genetic matrix, 2015).
Screen size: about 5,500 compounds; about 2,000 (36%) were called active. Inconclusive results (about 18%) are left out. Rule as the data show it: active = normalized growth mostly below about 0.91 (no sharp cut-off); inconclusive = no clear call, values can overlap the other calls; inactive = mostly above about 0.92. The list shows a part of the results.

Assay: chemical genetic growth profiling, strain panel (AID 1159580);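 also: tested at 20 µM; growth read once vehicle control cultures reached saturation at 30 °C; 1 = growth at the plate median or of vehicle wells; lower values mean less growth of the strain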
Conditions: growth OD

Measured: normalized growth

O=c1[nH]c(=O)n(C2C[C@@H](O)[C@@H](CO)O2)cc1F (stereo partly drawn)
inactive: S. cerevisiae deletion strains, locus YJR066W, strain TOR1, active compounds read low 0.932 | S. cerevisiae deletion strains, locus YKL009W, strain mrt4, active compounds read low 1.04 | S. cerevisiae deletion strains, locus YKL068W, active compounds read low 1 | S. cerevisiae deletion strains, locus YKL085W, strain MDH1 (second series), active compounds read low 0.996 | S. cerevisiae deletion strains, locus YKL085W, strain MDH1, active compounds read low 0.996 | S. cerevisiae deletion strains, locus YKL160W, strain elf1, active compounds read low 1 | S. cerevisiae deletion strains, locus YKR001C, strain vps1, active compounds read low 1.01 | S. cerevisiae deletion strains, locus YKR026C, strain gcn3, active compounds read low 0.978 | S. cerevisiae deletion strains, locus YKR091W, strain srl3, active compounds read low 0.995 | S. cerevisiae deletion strains, locus YLL001W, strain dnm1, active compounds read low 0.992 | S. cerevisiae deletion strains, locus YLL026W, active compounds read low 0.985 | S. cerevisiae deletion strains, locus YLL041C, strain sdh2, active compounds read low 0.984 | S. cerevisiae deletion strains, locus YLR027C, strain aat2, active compounds read low 0.994 | S. cerevisiae deletion strains, locus YLR039C, strain RIC1, active compounds read low 1.04 | S. cerevisiae deletion strains, locus YLR058C, strain SHM2, active compounds read low 1.02 | S. cerevisiae deletion strains, locus YLR102C, strain apc9, active compounds read low 1.01 | S. cerevisiae deletion strains, locus YLR113W, strain HOG1, active compounds read low 0.986 | S. cerevisiae deletion strains, locus YLR221C, strain rsa3, active compounds read low 1.01 | S. cerevisiae deletion strains, locus YLR258W, strain gsy2, active compounds read low 1.01 | S. cerevisiae deletion strains, locus YLR262C, strain YPT6 (second series), active compounds read low 1.02 | S. cerevisiae deletion strains, locus YLR262C, strain YPT6, active compounds read low 1.04 | S. cerevisiae deletion strains, locus YLR268W, strain sec22, active compounds read low 1.03 | S. cerevisiae deletion strains, locus YLR320W, strain mms22, active compounds read low 1.01 | S. cerevisiae deletion strains, locus YLR330W, strain CHS5, active compounds read low 1.01 | S. cerevisiae deletion strains, locus YLR342W, strain FKS1 (second series), active compounds read low 1.02 | S. cerevisiae deletion strains, locus YLR342W, strain FKS1, active compounds read low 1.01 | S. cerevisiae deletion strains, locus YLR357W, strain rsc2, active compounds read low 0.974 | S. cerevisiae deletion strains, locus YLR370C, strain arc18, active compounds read low 1 | S. cerevisiae deletion strains, locus YLR371W, strain rom2, active compounds read low 1.02 | S. cerevisiae deletion strains, locus YLR384C, strain iki3, active compounds read low 0.982 | S. cerevisiae deletion strains, locus YLR418C, strain cdc73, active compounds read low 1.02 | S. cerevisiae deletion strains, locus YML016C, strain PPZ1, active compounds read low 1.01 | S. cerevisiae deletion strains, locus YML032C, strain rad52, active compounds read low 1 | S. cerevisiae deletion strains, locus YML120C, strain ndi1, active compounds read low 0.984 | S. cerevisiae deletion strains, locus YML124C, strain tub3, active compounds read low 1.01 | S. cerevisiae deletion strains, locus YMR058W, strain fet3, active compounds read low 0.986 | S. cerevisiae deletion strains, locus YMR078C, strain ctf18, active compounds read low 1.01 | S. cerevisiae deletion strains, locus YMR125W, strain sto1, active compounds read low 0.985 | S. cerevisiae deletion strains, locus YMR129W, active compounds read low 0.999 | S. cerevisiae deletion strains, locus YMR205C, strain PFK2, active compounds read low 1.01 | S. cerevisiae deletion strains, locus YMR223W, strain ubp8, active compounds read low 1 | S. cerevisiae deletion strains, locus YMR231W, strain pep5, active compounds read low 1.01 | S. cerevisiae deletion strains, locus YMR263W, strain SAP30, active compounds read low 1.05 | S. cerevisiae deletion strains, locus YMR307W, strain GAS1, active compounds read low 1.05 | S. cerevisiae deletion strains, locus YNL067W, strain RPL9B, active compounds read low 1.06 | S. cerevisiae deletion strains, locus YNL071W, strain lat1, active compounds read low 0.993 | S. cerevisiae deletion strains, locus YNL153C, strain GIM3, active compounds read low 1.04 | S. cerevisiae deletion strains, locus YNL183C, strain NPR1, active compounds read low 0.93 | S. cerevisiae deletion strains, locus YNL209W, strain ssb2, active compounds read low 0.987 | S. cerevisiae deletion strains, locus YNL233W, strain BNI4, active compounds read low 1.05 | S. cerevisiae deletion strains, locus YNL248C, strain rpa49, active compounds read low 0.973 | S. cerevisiae deletion strains, locus YNL250W, strain rad50, active compounds read low 1 | S. cerevisiae deletion strains, locus YNL271C, strain bni1, active compounds read low 1.01 | S. cerevisiae deletion strains, locus YNL298W, strain CLA4, active compounds read low 0.996 | S. cerevisiae deletion strains, locus YNL307C, strain MCK1, active compounds read low 1.02 | S. cerevisiae deletion strains, locus YNL322C, strain KRE1 (second series), active compounds read low 0.999 | S. cerevisiae deletion strains, locus YNL322C, strain KRE1, active compounds read low 1 | S. cerevisiae deletion strains, locus YNR049C, strain mso1, active compounds read low 0.982 | S. cerevisiae deletion strains, locus YNR052C, strain pop2, active compounds read low 1.01 | S. cerevisiae deletion strains, locus YOL012C, strain htz1 1.63 | S. cerevisiae deletion strains, locus YOL147C, strain pex11, active compounds read low 1.02 | S. cerevisiae deletion strains, locus YOR001W, strain rrp6, active compounds read low 0.987 | S. cerevisiae deletion strains, locus YOR061W, strain CKA2, active compounds read low 1.01 | S. cerevisiae deletion strains, locus YOR069W, strain VPS5, active compounds read low 1.01 | S. cerevisiae deletion strains, locus YOR070C, strain gyp1, active compounds read low 1.01 | S. cerevisiae deletion strains, locus YOR080W, strain dia2, active compounds read low 1 | S. cerevisiae deletion strains, locus YOR083W, strain WHI5, active compounds read low 1.01 | S. cerevisiae deletion strains, locus YOR106W, strain vam3, active compounds read low 0.996 | S. cerevisiae deletion strains, locus YOR136W, strain idh2, active compounds read low 1.02 | S. cerevisiae deletion strains, locus YOR144C, strain elg1, active compounds read low 1.01 | S. cerevisiae deletion strains, locus YOR184W, strain ser1, active compounds read low 1.02 | S. cerevisiae deletion strains, locus YOR231W, strain MKK1, active compounds read low 0.98 | S. cerevisiae deletion strains, locus YOR265W, strain rbl2, active compounds read low 1.01 | S. cerevisiae deletion strains, locus YOR270C, strain vph1, active compounds read low 0.994 | S. cerevisiae deletion strains, locus YOR290C, strain snf2, active compounds read low 0.989 | S. cerevisiae deletion strains, locus YOR316C, strain cot1, active compounds read low 1.02 | S. cerevisiae deletion strains, locus YPL051W, strain arl3, active compounds read low 1.02 | S. cerevisiae deletion strains, locus YPL078C, strain atp4, active compounds read low 0.976 | S. cerevisiae deletion strains, locus YPL106C, strain sse1, active compounds read low 1.01 | S. cerevisiae deletion strains, locus YPL240C, strain hsp82, active compounds read low 0.987 | S. cerevisiae deletion strains, locus YPL241C, strain CIN2, active compounds read low 1 | S. cerevisiae deletion strains, locus YPL256C, strain CLN2, active compounds read low 0.957 | S. cerevisiae deletion strains, locus YPR119W, strain clb2, active compounds read low 1.01 | S. cerevisiae deletion strains, locus YPR141C, strain kar3, active compounds read low 1.01 | S. cerevisiae deletion strains, locus YPR163C, strain tif3, active compounds read low 1.01 | S. cerevisiae deletion strains, locus YPR167C, strain met16, active compounds read low 1.02 | S. cerevisiae deletion strains, strain wtn01, active compounds read low 0.996 | S. cerevisiae strains, strain wild type, active compounds read low 1.01
